Reference: PubChem BioAssay AID2783 (National Center for Advancing Translational Sciences (NCATS), 2010)
Inconclusive results are not listed. Activity calls are given as the source filed them. Calls follow the shape of the dose curve; as a rule, active = well fitted inhibition curve with a large enough effect in the polarisation, with a control signal flat (not every such curve was filed as active); inconclusive = small, poorly fitted or top-dose-only effect, or effect the other way, or a change in a side signal; inactive = no such curve, though single readings can be large or run the other way; the % refers to the polarisation.

biological target: Menin (Homo sapiens) (UniProt O00255); experiment: Confirmation of Inhibitors Targeting the Menin-MLL Interaction in MLL Related Leukemias: Competition With Fluorescein Labeled MLL-derived Peptide; details: Fluorescence polarization, fluorescein-MLL peptide displacement from menin; series mostly up to 100 µM; activity change, negative = inhibition: at the top concentration
Sequence (O00255 whole entry, looked up): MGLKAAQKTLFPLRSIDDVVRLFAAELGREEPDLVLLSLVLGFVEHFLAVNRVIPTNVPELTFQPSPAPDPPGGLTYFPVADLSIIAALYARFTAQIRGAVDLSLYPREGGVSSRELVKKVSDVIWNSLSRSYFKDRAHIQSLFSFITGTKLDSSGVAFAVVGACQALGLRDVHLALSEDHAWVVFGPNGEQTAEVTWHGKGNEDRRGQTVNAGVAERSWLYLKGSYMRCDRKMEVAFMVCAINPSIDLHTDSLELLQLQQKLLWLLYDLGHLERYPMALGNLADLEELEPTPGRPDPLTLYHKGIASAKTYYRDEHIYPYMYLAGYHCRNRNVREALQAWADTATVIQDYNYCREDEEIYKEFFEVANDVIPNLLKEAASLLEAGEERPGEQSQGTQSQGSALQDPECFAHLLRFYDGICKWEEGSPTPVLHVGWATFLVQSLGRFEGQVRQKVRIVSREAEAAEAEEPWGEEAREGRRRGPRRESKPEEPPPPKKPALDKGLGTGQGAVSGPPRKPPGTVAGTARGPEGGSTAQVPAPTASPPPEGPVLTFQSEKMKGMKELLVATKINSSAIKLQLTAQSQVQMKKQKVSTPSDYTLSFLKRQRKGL
% is scaled to controls: 0 for no effect and ±100 for the full control effect.

Activity change, negative = inhibition, inactive:
COc1ccc(C2=C(CN(C)C)C(c3ccccc3)c3ccccc3O2)cc1 (stereo not given) -10.7%, COCCNC(=O)C(OC(=O)c1nsc(Cl)c1Cl)C(C)C (stereo not given) -6.55%, Cc1cc2cc(C(c3nnnn3CC3CCCO3)N3CCCc4ccccc43)c(=O)[nH]c2cc1C (stereo not given) -9.39%, O=C(C1CCCN(Cc2cccc(Cl)c2)C1)N1CCCCC1 (stereo not given) -5.74%, N#Cc1ccc(Cl)cc1NC(=O)CNCc1cccs1 -3.53%, c1ccc(-c2ccc(-c3csnn3)cc2)cc1 2.75%, O=C(Nc1cc(Br)ccc1O)c1cc(-c2ccccc2)on1 -3.69%, Cc1cc(N2CCOCC2)nc2ccc(Cl)cc12 4.05%, COc1ccc(C2Nc3ccc4ccccc4c3-c3c2c(=O)oc2ccccc32)cc1 (stereo not given) -7.64%, Cc1c(C(=O)OCC(=O)Nc2ccc(S(N)(=O)=O)cc2)oc2c1ccc1ccccc12 16.6%, CC(CC(=O)Nc1nc2ccccc2[nH]1)n1ccnc1 (stereo not given) -18.8%, O=C(N/N=C/c1cn(-c2cccs2)nc1-c1ccccc1)c1ccccc1O 2.11% [at 288 µM], COc1ccccc1/C=C/C(=O)NC(=S)Nc1ccc(S(=O)(=O)N(C)c2ccccc2)cc1 -15.9%, O=C(CSc1nnc(-c2c[nH]c3ccccc23)o1)N1c2ccccc2CCc2ccccc21 -5.34%, CSC[C@@H]1NC(=S)N(c2ccc(C)cc2)C1=O 3.86%, CCc1ccc(CNC(=O)CCS(=O)(=O)Cc2ccccc2F)cc1 -4.29%, O=C(O)/C(=C\c1ccc(F)cc1)c1ccc(-c2ccccc2)cc1 5.91%, Cc1c(F)cccc1NS(=O)(=O)c1ccc2c(c1)c(C)cc(=O)n2C -15.3%, Oc1ccc(Nc2ncnc3c2oc2ccccc23)cc1 -5.44% [at 288 µM], CCc1oc2ccccc2c1C(=O)c1cc(Br)c(O)c(Br)c1 -17.9%, COC(CSc1nc(N)c2c3c(sc2n1)CN(C)CC3)OC -18.1%, COc1ccc(-c2cc(=O)c3c(O)cc(O)c(-c4cc(-c5cc(=O)c6c(O)cc(OC)cc6o5)ccc4OC)c3o2)cc1 -8.17%, O=C(CSc1ccc(Cl)cc1)Nc1ccc(NC(=O)c2ccco2)cc1 -10.8%, COc1cc(NC(=O)c2cccnc2)c(OC)cc1NC(=O)c1ccc(Br)cc1 2.22%, O=C(c1cc2c(=O)n3ccccc3nc2s1)N1CCOCC1 -2.44% [at 288 µM], Cc1nc2oc3c(NCC4CCCO4)ncnc3c2c2c1COC(C)(C)C2 (stereo not given) -1.23%, Cc1ccc(S(=O)(=O)c2cc(OC(=O)c3ccco3)ccc2OC(=O)c2ccco2)cc1 -3.07%, COc1ccccc1C(=O)Nc1ccccc1SC(=O)c1ccccc1OC 15.3% [at 288 µM], O=C(CSc1nnnn1-c1ccc(O)cc1)N1N=C(c2ccc3ccccc3c2)CC1c1ccccc1 (stereo not given) -12.2%, CC(=O)Nc1ccc(-c2cc3ccccc3o2)cc1 -1.48%, O=S(=O)(NCCc1c[nH]c2ccccc12)c1ccccc1 1.3% [at 288 µM], O=c1c2ccccc2nc(N/N=C/c2c(O)ccc3ccccc23)n1O 9.5% [at 288 µM], CCCN(CCC)CCCNC(=O)c1cc2c(=O)[nH]c3ccccc3c2s1 -12%, O=C(O)c1ccccc1NS(=O)(=O)c1cccc(-n2sc3ccccc3c2=O)c1 5.28% [at 288 µM], CN[C@H]1[C@H](O)[C@@H](O[C@@H]2[C@H](O)[C@@H](O[C@H]3OC(CN)=CC[C@H]3N)[C@@H](N)C[C@H]2N)OC[C@@]1(C)O -4.31%
